# According to PubChem BioAssay AID772 (SRMLSC, 2007):
# In all, about 3,300 compounds went through this assay and about 20 (0.6%) were called active.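 How the source made its calls: active means growth inhibition above 90%, meaning viable cell count cut by more than 90% versus vehicle controls; inactive means growth inhibition below 90%.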 Shown is part of a subset that was picked to be rich in actives.
# Test: HT29 colon tumor cell growth inhibition, primary screen, imaging, high content imaging, 72 h, CellTiter-Glo (AID 772);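 on condensed nuclei: condensed means nuclear area below control median minus 1.5 SD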
# Conditions: HCS imaging cell count, at 10 µM, stronger effect = higher value; for condensed nuclei: measured here: percent cells with condensed nuclei
# [1] = measured here: ATP CellTiter-Glo viability
SMILES,growth inhibition,growth inhibition [1],condensed nuclei
Clc1ccc(CSC(Cn2ccnc2)c2ccc(Cl)cc2Cl)cc1 (stereo not given),57.5% (inactive),71.7%,13.6%
CCCCOCCCn1c(N)c(C(=O)OC(C)COC)c2nc3ccccc3nc21 (stereo not given),91.4% (active),77.2%,11%
COCCOC(=O)c1c(N)n(Cc2ccco2)c2nc3ccccc3nc12,-33.9% (inactive),-49.5%,3.83%
COc1ccc(C2SCC(=O)Nc3c2c(=O)[nH]n3C2CCCCC2)cc1 (stereo not given),1.43% (inactive),-9.94%,12.4%
COCC(C)OC(=O)c1c(N)n(Cc2ccco2)c2nc3ccccc3nc12 (stereo not given),44.2% (inactive),19.7%,1.26%
CC(C)OC(=O)c1c(N)n(Cc2ccco2)c2nc3ccccc3nc12,31.4% (inactive),-17.3%,3.52%
CCCCOCCCn1c(N)c(C(=O)OCCOC)c2nc3ccccc3nc21,95.3% (active),57.5%,17.2%
CC(C)(C)OC(=O)c1c(N)n(Cc2ccco2)c2nc3ccccc3nc12,44.5% (inactive),20.9%,4.1%
CCCCn1c(O)c(C=NCCN2CCCCC2)c(=O)[nH]c1=O,4.76% (inactive),-24.2%,0.91%
CCN(CC)CCCNC(=O)c1c(O)c2ccccc2n(Cc2ccccc2)c1=O,84.5% (inactive),95.7%,16%
